We go through 94 molecules from PubChem BioAssay AID731 (The Scripps Research Institute Molecular Screening Center, 2007).

The campaign covered roughly 200,000 compounds. About 520 (0.26%) were called active. Shown is part of a subset that was picked to be rich in actives. Unmarked numbers belong to inactive results. Cut-off read from the data, not from the text of the source: active = activation above about 23%; inactive = the rest.

The target in this assay is Peroxisome proliferator-activated receptor gamma (Homo sapiens) (UniProt P37231). As to the kind of experiment: enhancers of SRC-3 binding to PPARgamma – biochemical, primary screen (AID 731).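 Note: 0% = DMSO and 100% = reference agonist.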 The note with it: biochemical PPARgamma/SRC-3 coactivator recruitment assay; at 8 µM; hits give high values.
Peroxisome proliferator-activated receptor gamma (Homo sapiens), sequence (P37231 whole entry, looked up): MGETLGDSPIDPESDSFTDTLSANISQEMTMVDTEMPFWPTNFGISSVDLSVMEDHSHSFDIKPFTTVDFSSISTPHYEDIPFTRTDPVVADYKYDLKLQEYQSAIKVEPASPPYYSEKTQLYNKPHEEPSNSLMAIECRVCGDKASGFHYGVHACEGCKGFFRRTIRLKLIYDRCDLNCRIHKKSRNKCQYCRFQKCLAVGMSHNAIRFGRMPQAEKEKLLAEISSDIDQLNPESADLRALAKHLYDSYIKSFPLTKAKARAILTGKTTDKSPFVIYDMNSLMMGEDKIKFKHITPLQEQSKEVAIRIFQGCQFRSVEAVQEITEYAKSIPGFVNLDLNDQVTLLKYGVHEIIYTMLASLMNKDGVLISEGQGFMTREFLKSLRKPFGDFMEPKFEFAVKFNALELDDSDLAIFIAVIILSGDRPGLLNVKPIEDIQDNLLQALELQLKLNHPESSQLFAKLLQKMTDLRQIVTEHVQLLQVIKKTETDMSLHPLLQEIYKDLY
Take `Cc1ccc(N2C(=O)C3C(c4ccccc4)(C2=O)C3(c2ccccc2)c2ccccc2)cc1` (centres undefined): the activation was -5.3%.
The result for `CCOC(=O)c1sc(-c2cccc([N+](=O)[O-])c2)cc1N` reads 10%; that for `C/C(=N\NS(=O)(=O)c1ccc(Cl)cc1)c1ccc(NC(=O)c2ccco2)cc1`, 7.63%.
With `Cc1cc[n+](-c2[nH]c(=O)sc2/C=N/NC(=O)c2ccccc2[O-])cc1C` the figure was 1.17%.
As to `CCCC(c1nnnn1C(C)(C)C)N1CCN(Cc2ccccc2)CC1` (centres undefined), the activation is 0.32%.
In the case of `CN(Cc1cccc2ncccc12)C(=O)CC1C(=O)NCCN1Cc1ccc(F)cc1` (centres undefined), the activation is -0.7%.
With `O=C(CSc1c2c(nc3ccc(Cl)cc13)CCCC2)NCc1ccco1`, the activation is 31.6% (active).
The result for `Cc1ccc(Cl)cc1NC(=O)C1CCN(S(C)(=O)=O)CC1` reads -1.48%; that for `Cc1ccc(C2=NN(C(=O)COc3ncnc4ccccc34)C(c3ccco3)C2)cc1` (centres undefined), 6.22%; that for `CCN(CC)CCCNC(=O)c1cc(-c2cccc(Cl)c2)on1`, -5.33%.
With `CCCCC1N2CC3([N+](=O)[O-])CN1CC([N+](=O)[O-])(C2)C3(C)C` (centres undefined) the figure was 3.26%; with `CCN(/N=C/c1ccc(N(C)C)cc1)c1nc2ccccc2[nH]1`, 16.6%.
With `O=C(NC(=S)Nc1cccc(-c2ccc(CO)o2)c1)c1cccs1` the figure was 9.26%; with `NS(=O)(=O)c1ccc(CCNC(=O)c2ccc([N+](=O)[O-])cc2[N+](=O)[O-])cc1`, 6.7%; with `Cn1c(=O)cc(SCC(=O)N2CCCC2)c2cc(Cl)ccc21`, 39.3% (active).
`CCN(CC)CCCNC(=O)CCc1ccccc1`: the activation is 4%.
In the case of `CC(=O)c1ccc(S(=O)(=O)N2CCN(c3nc4c(C)c(C)ccc4cc3C#N)CC2)cc1`, the activation is 56.6% (active).
As for `O=C(CSc1nc2cccnc2n1Cc1ccccc1)N1CCc2ccccc21`, the activation is -2.44%.
With `O=C(NCc1cccs1)C1CCN(S(=O)(=O)c2ccc(Cl)cc2)CC1` the figure was 0.55%.
As for `CC1c2nc3ccccc3n2C(CC(=O)NCCCN2CCOCC2)C(=O)N1Cc1ccccc1` (centres undefined), the activation was -3.13%.
As for `O=C(O)CCCCOn1ccnc1`, the activation was -4.37%.
With `Brc1ccc(C2CC(c3ccccc3)=Nc3ccccc3N2)cc1` (centres undefined), the activation is 0.93%.
With `CCN(CC)c1ccc2oc(=O)c(C)nc2c1`, the activation is 30.3% (active).
As for `COc1ccc(/C=N/Nc2ncnc3sc4c(c23)CCCC4)cc1O`, the activation was -0.73%.
Turning to `Cc1ccc2[nH]c3c(=O)n(Cc4ccccn4)cnc3c2c1`, the activation is 8.8%.
With `CCc1nnc(NC(=O)[C@@H](NC(=O)c2cccc(C)c2)C(C)C)s1` the figure was -2.92%; with `COc1cc(C)c(S(=O)(=O)N2CCOCC2)c(C)c1C`, -6.91%.
The result for `Cc1cc(C)c2nc(N3CCCC3)c(C#N)cc2c1` reads -3.43%; that for `CCC1(CC)NC(=O)N(CC(=O)OCC(=O)Nc2ccc(C(F)(F)F)cc2)C1=O`, -5.07%.
The result for `CN1CCN(C(=O)/C(=C\c2cccs2)NC(=O)c2cccs2)CC1` reads -1.89%; that for `O=C(O)Cc1sc(-c2ccccc2)nc1-c1cccs1`, 25.3% (active).
Consider `Cc1c(Cc2ccccc2)c(=O)oc2cc(OCC(N)=O)ccc12`, for which the activation is 1.07%.
The result for `COCCN(C(=O)CCC(=O)Nc1nccs1)C(C(=O)NC(C)(C)C)c1ccc(Cl)cc1` (centres undefined) reads 8.27%.
With `Cc1ccc(NC(=O)c2sc3nc(N)c(C#N)cc3c2N)cc1` the figure was 1.84%.
On to `COc1cccc(NC(=O)c2ccc(S(=O)(=O)N(C)C)cc2)c1`, for which the activation was -1.26%.
With `COc1ccc(OCC(=O)Nc2ccc(N3CCC(C)CC3)cc2)cc1` the figure was 1.65%; with `O=C1C2C3C=CC(C4CC34)C2C(=O)N1c1nccs1` (centres undefined), -3%; with `COc1cc(NS(=O)(=O)c2ccc(NC(=O)c3ccc(S(=O)(=O)N4CCCCC4)cc3)cc2)ncn1`, -0.22%.
With `CC(=O)NS(=O)(=O)c1ccc(NC(=O)C2C3C=CC(C3)C2C(=O)O)cc1` (centres undefined), the activation is 0.92%.
The result for `Cc1cc(O)c(NC(=O)c2ccc(C)c([N+](=O)[O-])c2)cc1C` reads -0.67%; that for `CCOC(=O)N1CCC(NC(=O)COc2cc(=O)n(C)c3ccccc23)CC1`, -2.51%.
With `O=C(COC(=O)/C(=C/c1cccs1)c1cccs1)NCc1ccccc1Cl` the figure was 3.76%; with `NS(=O)(=O)c1cc(C(=O)NCCOc2ccccc2)c(Cl)cc1Cl`, -1.64%; with `Cc1cccc2cc(C#N)c(N3CCCC3)nc12`, -13.8%.
The result for `CCn1c(=O)cc(SCC(=O)NCCC2=CCCCC2)c2ccccc21` reads 10.5%; that for `c1ccc(Cc2cc[n+](Cc3ccccc3)cc2)cc1`, 1.56%.
In the case of `O=C(C1=C[C@H](c2ccc(C(F)(F)F)cc2)C[C@H](OCc2ccc(CO)cc2)O1)N1CCN(Cc2ccccc2)CC1`, the activation is 5.31%.
The result for `N/C(=N\OC(=O)c1ccc([N+](=O)[O-])cc1)c1ccccn1` reads -2.22%.
Take `Cc1ccccc1C1=N/C(=C/c2cccnc2)C(=O)O1`: the activation is 5.51%.
With `Cc1nc(SCC(=O)N2CC(=O)Nc3ccccc32)c2c(C)c(C)sc2n1` the figure was 7.47%; with `CCOC(=O)C1CCN(C(=O)CSc2cc(=O)n(C)c3ccccc23)CC1`, 63.4% (active); with `O=C(/C=C/Nc1ccccc1)c1cnc(-c2ccccc2)s1`, -4.1%.
On to `O=C(CCc1nnc(CCCCc2ccccc2)o1)NC(c1cccnc1)C(F)(F)F` (centres undefined), for which the activation was 0.98%.
With `COc1ccc(-n2nc3c(c2NC(=O)c2ccc(N4C(=O)CCC4=O)cc2)CSC3)cc1`, the activation was 2.03%.
The result for `CCOc1ccc(CCNC(=O)CSc2cc(=O)n(C)c3ccc(Cl)cc23)cc1OCC` reads 10.2%; that for `O=C(Cn1c(N2CCN(C/C=C/c3ccccc3)CC2)nc2ccccc21)c1ccccc1`, 6.67%; that for `O=C(NCc1ccco1)C(=O)c1cn(CC(=O)N2CCCCCC2)c2ccccc12`, 4.6%.
The result for `Cc1ccc(CN(C)CC(=O)Nc2cccc([N+](=O)[O-])c2)o1` reads -1.37%; that for `CN1CCN(c2ccc(S(=O)(=O)Nc3ccccc3)cc2[N+](=O)[O-])CC1`, 8.11%.
The result for `CCn1nc(C)c(CN2CCN(Cc3ccc(OC)c(C)c3C)C(CCO)C2)c1C` (centres undefined) reads -0.59%; that for `Cc1cnc(C(=O)N2CCCC(C(=O)c3ccc(C(F)(F)F)cc3)C2)cn1` (centres undefined), -0.94%.
In the case of `Fc1ccc(COc2cccc(-c3n[nH]c(=S)o3)c2)cc1`, the activation is 29.3% (active).
The result for `O=C(O)Cc1sc(-c2ccc(C(=O)O)cc2)nc1-c1ccccc1` reads 8.03%; that for `Cc1ccc(C(=O)N/C(=C\c2ccco2)C(=O)N2CCSCC2)cc1C`, -0.93%; that for `COC(=O)Cc1ccc(NC(=S)NCc2ccco2)cc1`, -0.79%.
`O=C(CN1CCN(c2ncccn2)CC1)Nc1ccccc1C(F)(F)F`: the activation is -0.44%.
Regarding `Cc1ccc(S(=O)(=O)N(C)CC(=O)OCC(=O)N2CC(=O)Nc3ccccc32)cc1`, the activation was -1.93%.
With `O=C(NCc1cccs1)c1ccc(Br)o1`, the activation was 1.17%.
The result for `CN1CCC(OC(=O)COc2ccc(Cl)cc2Cl)CC1` reads -2.65%.
With `COc1ccc(N2CCN(CCCNC(=O)C3CCN(S(=O)(=O)N4CCOCC4)CC3)CC2)cc1` the figure was -2.17%.
The result for `CC(=O)Oc1ccc2c(C)c(CC(C)O)c(=O)oc2c1` (centres undefined) reads -4.46%; that for `Cc1cccc(OP(=O)(Nc2c(C)n(C)n(-c3ccccc3)c2=O)Oc2cccc(C)c2)c1`, 2.47%.
On to `Cc1ccccc1NC(=O)C(C)c1ccc(-c2ccccc2)c(F)c1` (centres undefined), for which the activation is -1.23%.
As for `CC(=O)Cc1nsc(NC(=O)c2ccc(Cl)cc2Cl)n1`, the activation is -0.15%.
`CNC(=S)N1N=C(c2ccccc2)CC1c1ccc(Br)cc1` (centres undefined): the activation was 34.4% (active).
The result for `Cc1ccc2cc(C#N)c(NCCNC(=S)NCCCN3CCOCC3)nc2c1` reads 1.37%; that for `O=C(CN1C(=O)NC2(CCCC2)C1=O)Nc1ccc(F)c(F)c1F`, 0.63%; that for `COc1ccccc1CCNC(=O)CSc1nnc2ccc(-c3cccnc3)nn12`, 2.38%.
The result for `Cc1cccc(NC(=O)c2cc([N+](=O)[O-])ccc2N2CCN(C)CC2)c1` reads 4.61%; that for `Cc1nc2ccccc2cc1OCc1ccc(F)cc1`, 4.08%.
For `Cc1cc(=O)oc(C)c1C(=O)NCCN(C)Cc1ccccc1`, the activation is 1.75%.
The result for `COc1ccc(-c2nnc3ccc(SCc4ccccc4)nn23)cc1` reads 3.96%; that for `COc1cc(C(=S)N2CCOCC2)ccc1O`, 6.53%.
With `COc1ccc(N(C)S(=O)(=O)c2cccc3nsnc23)cc1` the figure was -0.54%; with `O=S(=O)(NC1CCCCC1)c1ccc(F)c2ccccc12`, 7.29%; with `Cc1cc(C)cc(C(=O)N(CCc2ccccc2)C2=CC3CCC(C2)N3C)c1` (centres undefined), 0.55%.
The result for `CN(C)c1ccc(N/C=C/C(=O)C(F)(F)F)cc1` reads 23.6% (active); that for `CCOC(=O)c1ccc(COC(=O)CCc2nc(-c3ccccc3)c(-c3ccccc3)o2)cc1`, -0.63%.
`COc1cc(/C=C/C2=CC(C)(C)NC(=S)N2)cc(OC)c1OC`: the activation is -3.19%.
For the molecule `CCOc1ccc(NC(=O)CCC(=O)n2nc(C)cc2C)cc1`, the activation was 19.2%.
With `O=C(CSc1nc2c(cnn2-c2ccc(F)cc2)c(=O)[nH]1)N1CCCCCC1` the figure was -0.08%; with `O=C(/C=C/c1cn(-c2ccccc2)nc1-c1ccc2c(c1)OCCO2)NCCCN1CCOCC1`, 5.25%.
For `Cn1c(-c2sccc2OCc2cccc(C(F)(F)F)c2)n[nH]c1=S`, the activation was 4.56%.
Turning to `CCOc1cc(/C=N/NC(=O)c2ccc(CSc3nncn3C)cc2)ccc1OCC(=O)N1CCOCC1`, the activation was -1.91%.
